# Laboratory results reported in PubChem BioAssay (NCATS).
# Records with an inconclusive call do not appear. Entries that show only a call come without a potency. The source made the active and inactive calls. Calls come from the whole dose curve; as a rule, active = well fitted inhibition curve with a large enough effect; inconclusive = small, poorly fitted or top-dose-only effect; inactive = flat fitted curve, though single readings scatter.
# Tests used:
# Test in all cases: qHTS profiling for inhibitors of Plasmodium falciparum proliferation (AID 504749); note: nearly all actives have a fitted effect of over 60% in size
# Details in all cases: P. falciparum in erythrocytes, SYBR Green DNA, 72 h; series mostly up to 28.7 µM
# AS120 = system: AS120
# Method in brief: (§1)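 Three-day growth assay of blood-stage parasites in erythrocytes (0.3% parasitemia, 2.5% hematocrit) at 37 C, 5% CO2, quantified by SYBR Green DNA staining after overnight detergent lysis.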
# ATS189 = system: ATS189
# Method in brief: as §1
# ATS95 = system: ATS95
# Method in brief: as §1
# C2A = system: C2A
# Method in brief: as §1
# CP185 = system: CP185
# Method in brief: as §1
# CP191 = system: CP191
# Method in brief: as §1
# CP192 = system: CP192
# Method in brief: as §1
# CP194 = system: CP194
# Method in brief: as §1
# CP201 = system: CP201
# Method in brief: as §1
# CP203 = system: CP203
# Method in brief: as §1
# CP211 = system: CP211
# Method in brief: as §1
# CP215 = system: CP215
# Method in brief: as §1
# CP217 = system: CP217
# Method in brief: as §1
# CP237 = system: CP237
# Method in brief: as §1
# CP238 = system: CP238
# Method in brief: as §1
# CP247 = system: CP247
# Method in brief: as §1
# CP250 = system: CP250
# Method in brief: as §1
# CP252 = system: CP252
# Method in brief: as §1
# CP256 = system: CP256
# Method in brief: as §1
# CP260 = system: CP260
# Method in brief: as §1
# Potency is the fitted concentration of half-maximal effect.
SMILES,Potency (AS120),Potency (ATS189),Potency (ATS95),Potency (C2A),Potency (CP185),Potency (CP191),Potency (CP192),Potency (CP194),Potency (CP201),Potency (CP203),Potency (CP211),Potency (CP215),Potency (CP217),Potency (CP237),Potency (CP238),Potency (CP247),Potency (CP250),Potency (CP252),Potency (CP256),Potency (CP260)
Cc1cccc(N(C)C(=S)Oc2ccc3ccccc3c2)c1,inactive,inactive,inactive,inactive,inactive,inactive,inactive,inactive,inactive,inactive,inactive,inactive,inactive,inactive,inactive,inactive,inactive,inactive,inactive,inactive
NC(=O)c1cccnc1,inactive,inactive,inactive,inactive,inactive,inactive,inactive,inactive,inactive,inactive,inactive,inactive,inactive,inactive,inactive,inactive,inactive,inactive,inactive,inactive
NCCCC(O)(P(=O)(O)O)P(=O)(O)O,inactive,inactive,inactive,inactive,inactive,inactive,inactive,inactive,inactive,inactive,inactive,inactive,inactive,inactive,inactive,inactive,inactive,inactive,inactive,inactive
O=P(O)(O)C(O)(Cc1cccnc1)P(=O)(O)O,inactive,inactive,inactive,inactive,inactive,inactive,inactive,inactive,inactive,inactive,inactive,inactive,inactive,inactive,inactive,inactive,inactive,inactive,inactive,inactive
C[C@]12C=CC(=O)C=C1CC[C@@H]1[C@@H]2C(=O)C[C@@]2(C)[C@H]1CC[C@]2(O)C(=O)CO,inactive,inactive,inactive,inactive,inactive,inactive,inactive,inactive,inactive,inactive,inactive,inactive,inactive,inactive,inactive,inactive,inactive,inactive,inactive,inactive
COc1nc(N)nc2c1ncn2[C@@H]1O[C@H](CO)[C@@H](O)[C@@H]1O,inactive,inactive,inactive,inactive,inactive,inactive,inactive,inactive,inactive,inactive,inactive,inactive,inactive,inactive,inactive,inactive,inactive,inactive,inactive,inactive
OC(Cn1cncn1)(Cn1cncn1)c1ccc(F)cc1F,inactive,inactive,inactive,inactive,inactive,inactive,inactive,inactive,inactive,inactive,inactive,inactive,inactive,inactive,inactive,inactive,inactive,inactive,inactive,inactive
Cc1ccnc2c1NC(=O)c1cccnc1N2C1CC1,inactive,inactive,inactive,inactive,inactive,inactive,inactive,inactive,inactive,inactive,inactive,inactive,inactive,inactive,inactive,inactive,inactive,inactive,inactive,inactive
NC(N)=NC(N)=NCCc1ccccc1,inactive,inactive,inactive,inactive,inactive,inactive,inactive,inactive,inactive,inactive,inactive,inactive,inactive,inactive,inactive,inactive,inactive,inactive,inactive,inactive
COc1cc(NS(=O)(=O)c2ccc(N)cc2)nc(OC)n1,inactive,inactive,inactive,inactive,inactive,inactive,inactive,inactive,inactive,inactive,inactive,inactive,inactive,inactive,inactive,inactive,inactive,inactive,inactive,inactive
O=NN(CCCl)C(=O)NC1CCCCC1,inactive,inactive,inactive,inactive,inactive,inactive,inactive,inactive,inactive,inactive,inactive,inactive,inactive,inactive,inactive,inactive,inactive,inactive,inactive,inactive
N=C(N)c1ccc(OCCCCCOc2ccc(C(=N)N)cc2)cc1,891 nM (active),1410 nM (active),1120 nM (active),1260 nM (active),1120 nM (active),398 nM (active),1070 nM (active),849 nM (active),1690 nM (active),953 nM (active),849 nM (active),1070 nM (active),2240 nM (active),251 nM (active),2240 nM (active),1120 nM (active),2510 nM (active),2000 nM (active),501 nM (active),2000 nM (active)
CC(=O)Oc1ccccc1C(=O)Nc1ncc([N+](=O)[O-])s1,inactive,inactive,inactive,inactive,inactive,inactive,inactive,inactive,inactive,inactive,inactive,inactive,inactive,12600 nM (active),inactive,inactive,inactive,inactive,inactive,8910 nM (active)
Nc1nc(N)nc(-c2cc(Cl)ccc2Cl)n1,inactive,inactive,inactive,inactive,inactive,inactive,inactive,inactive,inactive,inactive,inactive,inactive,inactive,inactive,inactive,inactive,inactive,inactive,inactive,inactive
N[C@@H](C(=O)N[C@@H]1C(=O)N2C(C(=O)O)=C(Cl)CS[C@H]12)c1ccccc1,inactive,inactive,inactive,inactive,inactive,inactive,inactive,inactive,inactive,inactive,inactive,inactive,inactive,inactive,inactive,inactive,inactive,inactive,inactive,inactive
Nc1nc(N)c2nc(CNc3ccc(C(=O)NC(CCC(=O)O)C(=O)O)cc3)cnc2n1 (stereo not drawn),inactive,inactive,inactive,inactive,inactive,inactive,inactive,inactive,inactive,inactive,inactive,inactive,inactive,inactive,inactive,inactive,inactive,inactive,inactive,inactive
CCOCC(O)COc1ccc(NC(=O)CC[S+](C)C)cc1 (stereo not drawn),inactive,inactive,inactive,inactive,inactive,inactive,inactive,inactive,inactive,inactive,inactive,inactive,inactive,inactive,inactive,inactive,inactive,inactive,inactive,inactive
COc1ccc2cc3[n+](cc2c1OC)CCc1cc2c(cc1-3)OCO2,1260 nM (active),1410 nM (active),1120 nM (active),1000 nM (active),708 nM (active),891 nM (active),849 nM (active),2130 nM (active),1690 nM (active),1070 nM (active),757 nM (active),953 nM (active),1410 nM (active),1260 nM (active),891 nM (active),3160 nM (active),1410 nM (active),1120 nM (active),282 nM (active),891 nM (active)
O=S(=O)(O)CCS,inactive,inactive,inactive,inactive,inactive,inactive,inactive,inactive,inactive,inactive,inactive,inactive,inactive,inactive,inactive,inactive,inactive,inactive,inactive,
COc1ncnc(NS(=O)(=O)c2ccc(N)cc2)c1OC,inactive,inactive,inactive,inactive,inactive,inactive,inactive,inactive,inactive,inactive,inactive,inactive,inactive,inactive,inactive,inactive,inactive,inactive,inactive,inactive
CC(C)NCC(O)c1ccc(NS(C)(=O)=O)cc1 (stereo not drawn),inactive,inactive,inactive,inactive,inactive,inactive,inactive,inactive,inactive,inactive,inactive,inactive,inactive,inactive,inactive,inactive,inactive,inactive,inactive,inactive
C#CCN[C@@H]1CCc2ccccc21,inactive,inactive,inactive,inactive,inactive,inactive,inactive,inactive,inactive,inactive,inactive,inactive,inactive,inactive,inactive,inactive,inactive,inactive,inactive,inactive
CC(C)Cn1cnc2c(N)nc3ccccc3c21,inactive,inactive,inactive,inactive,inactive,inactive,inactive,inactive,inactive,inactive,inactive,inactive,inactive,inactive,inactive,inactive,inactive,inactive,inactive,
COc1cnc(NS(=O)(=O)c2ccc(N)cc2)nc1,inactive,inactive,inactive,inactive,inactive,inactive,inactive,inactive,inactive,inactive,inactive,inactive,inactive,inactive,inactive,inactive,inactive,inactive,inactive,inactive
CN(CCOc1ccc(CC2SC(=O)NC2=O)cc1)c1ccccn1 (stereo not drawn),inactive,inactive,inactive,inactive,inactive,inactive,inactive,inactive,inactive,inactive,inactive,inactive,inactive,inactive,inactive,inactive,inactive,inactive,inactive,inactive
